# Bioassay records (PubChem BioAssay)
# Sm TGR block = qHTS Assay for the Inhibitors of Schistosoma Mansoni Peroxiredoxins. Schistosoma mansoni thioredoxin glutathione reductase (TGR), Q962Y6. purified TGR, DTNB reduction, TNB absorbance 405 nm. Potency, µM (highest dose often 114 µM), without a hit: top-dose activity change, negative = inhibition, usual class: inhibitors. hit rate 3% among 360,000. AID 485364, 2010; note: nearly all actives have a fitted effect of over 60% in size
#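 TGR 20 nM + NADPH 100 uM (dispensed conc.), cpd preinc 15 min RT; start with NADPH (500 uM addition) then DTNB (15 mM addition). Kinetic TNB absorbance, 405 nm filter. Four-parameter Hill fit across titration.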
# RE007 growth inh = qHTS Assay for Inhibitors of the HIV-1 protein Vpr; S. pombe RE007 Vpr strain, BacTiter-Glo ATP luminescence, 24 h; Potency, µM (top dose mostly 92.2 µM), inactives show at the top dose activity change, negative = less growth, most hits filed as inhibitors; hit rate 0.21% among 360,000; active = well fitted falling curve with a large enough effect; inconclusive = small, poorly fitted or top-dose-only effect; inactive = no such curve, though single readings can be large or run the other way; note: nearly all actives have a fitted effect of over 50% in size
#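 Fission yeast strain RE007, carrying one chromosomally integrated HIV-1 vpr copy, was seeded at OD 0.01 in PMG+AL medium with 23 nL pinned compound. After 24 h at 30 °C and 99% humidity, viability was read by BacTiter-Glo luminescence.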
# LmPK inh = qHTS Assay for Inhibitors of Leishmania Mexicana Pyruvate Kinase (LmPK); Q27686; purified LmPK, Kinase-Glo ATP luminescence, 1 h; Potency, µM (doses to about 57.5 µM), without a hit: at the top dose activity change, negative = inhibition, most hits filed as inhibitors; hit rate 0.37% among 290,000
# Target sequence (Q27686 whole entry, looked up): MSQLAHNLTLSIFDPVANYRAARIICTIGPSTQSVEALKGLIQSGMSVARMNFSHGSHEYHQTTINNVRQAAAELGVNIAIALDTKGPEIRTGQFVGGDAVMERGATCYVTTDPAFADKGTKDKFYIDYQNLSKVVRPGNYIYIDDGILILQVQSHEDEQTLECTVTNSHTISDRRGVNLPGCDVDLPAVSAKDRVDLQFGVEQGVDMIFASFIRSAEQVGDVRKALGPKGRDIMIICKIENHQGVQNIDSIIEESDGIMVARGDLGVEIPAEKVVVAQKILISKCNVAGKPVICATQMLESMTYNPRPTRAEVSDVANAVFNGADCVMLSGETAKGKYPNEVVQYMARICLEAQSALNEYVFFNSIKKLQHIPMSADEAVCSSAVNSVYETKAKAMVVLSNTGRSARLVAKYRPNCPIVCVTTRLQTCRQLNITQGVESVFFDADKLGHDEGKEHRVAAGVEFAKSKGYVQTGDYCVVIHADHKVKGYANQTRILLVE
#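 0.1 nM LmPK, 0.5 mM PEP, 0.1 mM ADP; 50 mM imidazole pH 7.2, 7 mM MgCl2, 50 mM KCl; 1 h RT. Kinase-Glo luminescence readout, normalized to no-enzyme (full inhibition) and uninhibited wells.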
# Tb PYK inh = qHTS of Trypanosoma Brucei Inhibitors; pyruvate kinase (Trypanosoma brucei), Q57TT1; TbPYK enzyme, Kinase-Glo Plus ATP luminescence, 45 min; Potency, µM (top dose mostly 76.8 µM), for inactives: at the highest dose activity, negative = inhibition, most hits filed as inhibitors; hit rate 0.12% among 410,000; note: nearly all actives have a fitted effect of over 50% in size
#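 Enzyme and substrate buffer are dispensed first and compound is pin-transferred. ADP at 130 uM final then starts the reaction, which runs 45 min at room temperature. Detection reagent is added for 10 min before luminescence is imaged.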
# AMA1 RON2 block = qHTS for Inhibitors of AMA1-RON; Towards Development of Antimalarial Drug Lead: Primary Screen | AID 720542, 2013 | hit rate 0.2% among 360,000 | Potency, µM (highest dose often 58.2 µM), for inactives: top-dose activity change, negative = inhibition, hits mostly inhibitors | AlphaScreen AMA1-biotinylated RON2 peptide binding | Plasmodium falciparum AMA1 (3D7) - RON2 peptide interaction;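 note: 0% = vehicle wells and -100% = peptide control; nearly all actives have a fitted effect of over 45% in size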
#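 AMA1 (3D7) with his tag at 25 nM final met compounds first, then biotinylated RON2 peptide at 25 nM; detection used donor plus acceptor beads, 10 µg/mL apiece, read by AlphaScreen after 30 min at room temperature.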
# * hit, by the source's call; ? = inconclusive; . = no result shown; [ ] = another dose, or the depositor's remark. Hits are enriched below; roughly 3.2% of the tested compounds scored in any of these assays. Unless noted, calls come from the whole dose curve; as a rule, active = well fitted curve in the direction sought with a large enough effect; inconclusive = small, poorly fitted or top-dose-only effect, or another doubt; inactive = no such curve, though single readings can be large; an effect the other way counts as inactive or inconclusive. Unless noted, % is set by controls: 0 for no effect and ±100 for the full control effect; potency is the fitted concentration of half-maximal effect.
SMILES,Sm TGR block,RE007 growth inh,LmPK inh,Tb PYK inh,AMA1 RON2 block
COc1ccc(-c2ccc(NS(=O)(=O)c3ccc(OC)c(OC)c3)cc2)nn1,7%,.,.,1%,.
CCOc1ccc(-c2csc(NC(=O)C3CCCO3)n2)cc1 (stereo not drawn),-4%,7%,-4%,4%,-11%
O=C1CC(N2CCC(O)CC2)C(=O)N1c1ccc(Br)cc1 (stereo not drawn),56µM*,?,0%,-6%,10%
Nc1cc(C(=O)O)c(N)c2c1C(=O)c1ccccc1C2=O,8%,?,25µM*,?,18µM*
O=C(Nc1ccc(Cl)cc1)Nc1ccc(Cl)c(C(F)(F)F)c1,.,.,.,-5%,.
CCCCCSc1nc2sc3c(c2c(=O)n1-c1ccccc1)CCN(C(C)=O)C3,-2%,.,.,6%,.
Cc1ccc(C)c2[nH]c(=O)c(C(c3nnnn3Cc3ccco3)N3CCc4ccccc4C3)cc12 (stereo not drawn),14µM*,-11%,3%,-16%,7%
CO[C@H]1C[C@@H]2CC[C@@H](C)[C@@](O)(O2)C(=O)C(=O)N2CCCC[C@H]2C(=O)O[C@H]([C@H](C)C[C@@H]2CC[C@@H](OCCO)[C@H](OC)C2)CC(=O)[C@H](C)/C=C(\C)[C@@H](O)[C@@H](OC)C(=O)[C@H](C)C[C@H](C)/C=C/C=C/C=C/1C,.,.,.,3%,.
CCOC(=O)[C@H]1[C@H]2COc3cc(OC)ccc3[C@@H]2N2C(=O)CN(Cc3ccco3)C(=O)[C@@]12C,18µM*,2%,.,-15%,9%
COCCn1c(=NC(=O)CCS(=O)(=O)c2ccccc2)sc2cc(C)ccc21,35µM*,-5%,2%,0%,-5%
Cc1ccc(-c2cc[n+](Cc3ccccc3)cc2)cc1,101%,5%,-11%,-19%,8%
COc1ccc(-c2cc(C(F)F)n3ncc(C(=O)N4CCCCC4)c3n2)cc1,2%,10%,6%,2%,0%
Cn1cnc([N+](=O)[O-])c1Sc1ncnc2nc[nH]c12,10µM*,-6%,-6%,-11%,9%
CCOC(=O)N1CCN(C(=O)c2ccc(CS(=O)Cc3ccc(C)cc3)o2)CC1 (stereo not drawn),40µM*,22%,0%,2%,0%
CCN1C(=NCCc2c[nH]c3ccccc23)N[C@@H](c2ccccc2)[C@H](C(=O)OC)[C@H]1C,45µM*,-16%,-6%,0%,-4%
O=C(Nc1nc2c(F)cc(F)cc2s1)C1CC(=O)N(Cc2ccco2)C1 (stereo not drawn),5µM*,1%,4%,-19%,-1%
COc1ccc(S(=O)(=O)N2CC(=O)Nc3ccccc32)cc1F,11µM*,8%,5%,-3%,-2%
CC(=O)c1ccc(-n2c(-c3cc(-c4ccsc4)n[nH]3)n[nH]c2=S)cc1,-3%,1%,20µM*,?,49%
CCOC(=O)C1CCCN(Cc2nc3ccc([N+](=O)[O-])cc3c(=O)n2-c2ccc(OC)cc2OC)C1 (stereo not drawn),?,-6%,3%,-2%,-4%
O=C(O)Cc1nc(-c2cccnc2)sc1-c1ccc(Br)cc1,11µM*,5%,-1%,-6%,-10%
COc1ccc(-n2c(CN3CCC(C(N)=O)CC3)nc3ccc([N+](=O)[O-])cc3c2=O)c(OC)c1,45µM*,8%,2%,0%,17%
O=C1OC(NC(=O)c2ccccc2)C(n2cc(CO)nn2)=C1Cl (stereo not drawn),0.79µM*,13%,7%,-8%,-2%
COCCn1nnnc1C(c1ccccc1)N1CCN(C)CC1 (stereo not drawn),6%,-11%,0%,-7%,10%
COc1ccc(C=CC(=O)c2ccc(OC)c(OC)c2O)cc1OC,.,4%,.,-5%,?
CCCCN(C)CCNC(=O)c1c2c(nc3ccccc13)C(=O)N(C1CCCCC1)C2,1%,.,.,0%,.
SMILES,Sm TGR block,RE007 growth inh,LmPK inh,Tb PYK inh,AMA1 RON2 block
Cc1ccc(N(CC(=O)NCCc2ccccc2)S(=O)(=O)N(C)C)cc1,-3%,.,.,0%,.
CSc1ccc(CNC(=O)c2cc3c(=O)n(Cc4ccco4)ccc3nc2C)cc1,45µM*,.,.,-12%,.
Cc1ccccc1-c1nnc(CN2CCN(c3cccc(C)c3C)CC2)o1,3%,.,.,-8%,.
O=C(Nc1cccnc1)Nc1ccc(Cl)cc1Cl,19%,-6%,0%,4%,-1%
C#CCOc1c(Br)cc(C2C(C(=O)OC)=C(C)NC3=C2C(=O)c2ccccc23)cc1OCC (stereo not drawn),28µM*,.,.,4%,.
CC1CCN(S(=O)(=O)c2ccc3c(c2)N(CC(=O)NCc2ccccc2)C(=O)CO3)CC1,4%,.,.,-23%,.
CCc1nnc(NC(=O)c2cc(-c3ccco3)nc3ccccc23)s1,16µM*,15%,-1%,-11%,?
CCCNC(=O)C1CCC(Cn2c(=O)c3sccc3n(CC(=O)N(CC)CC)c2=O)CC1 (stereo not drawn),1%,.,.,-4%,.
COc1cc2c(cc1OC)C1O[C@](CCCCN3C(=O)c4ccccc4C3=O)(C2)Oc2cc(C)n(Cc3ccccc3)c(=O)c21,?,.,-2%[11.5 µM],.,.
Cc1ccc(-n2nc(C(=O)Nc3cccc(C#N)c3)c3c4ccccc4n(C)c3c2=O)cc1,5%,.,.,0%,.
CC1(C)CC(=O)C(C=NCCN2CCNCC2)=C(O)C1,.,-11%,1%,-5%,34%
CCn1cc(C(=O)NCc2ccco2)c(=O)c2cc(F)c(N3CCN(C(=O)c4ccco4)CC3)cc21,20µM*,10%,4%,-4%,0%
Cc1ccc(-n2ncc(C(=O)NC3CCN(Cc4ccccc4)CC3)c2C2CCN(C(=O)OC(C)(C)C)CC2)cc1C,1%,.,.,-4%[15.4 µM],.
CCOC(=O)c1ccc(NC(=O)CSc2cc(-c3ccccc3)nc(C)n2)cc1,-4%,.,.,-15%,.
CCCNC(=O)c1cnc2sc(N3CCCCCC3)nn2c1=O,-2%,.,.,-1%,.
CCN1C(=O)/C(=C2\C=Cc3ccccc3N2CC)SC1=S,4%,-4%,-16%,-7%,1.2µM*
COc1ccc(NC(=O)CN(C)C(=O)c2cc(-c3ccco3)nc3ccccc23)cc1,5µM*,4%,.,-4%,-24%
COc1ccccc1NC(=O)C(CC=C(Cl)Cl)C(C)=O (stereo not drawn),35µM*,-6%,1%,-5%,5%
O=C1N/C(=C/c2ccc(N3CCOCC3)o2)C(=O)N1c1cccc(Cl)c1,2.8µM*,-3%,-1%,?,73%
COc1ccc(C2=CC(c3ccc(OC)c(OC)c3)n3nnnc3N2)c(OC)c1 (stereo not drawn),40µM*,-12%,-2%,-2%,24%
Cc1[nH]c2ccccc2c1SCc1n[nH]c(=S)n1C,1%,21%,7.9µM*,?,72%
COc1ccc(S(=O)(=O)Cc2ccc(C(=O)NCCCN3CCc4ccccc4C3)o2)cc1,45µM*,-2%,-5%,-8%,-4%
